In PubChem BioAssay (EPA / NIEHS):
Inconclusive results are not listed. The source made the active and inactive calls. The calls were made as follows: active = hit-call score of the fitted dose curve at least 0.9, where 1 is the maximum; inconclusive = response in the unintended direction; inactive = score below 0.9.

Molecular target: human Retinoic Acid Receptor gamma (RARg), RARG (gene 5916) (UniProt P13631)
Assay: ATG_RARg_TRANS: Attagene TRANS-FACTORIAL HepG2 Assay for human Retinoic Acid Receptor gamma (RARg) (AID 2283009)
Summary of the method: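 HepG2 cells transiently transfected with multiplexed reporter units expressing chimeric RARg-GAL4 and GAL4-UAS-driven reporters; 24 h compound exposure. Reporter mRNA quantified by RT-PCR with fluorescent labelling and capillary electrophoresis; gain-of-signal fitted relative to DMSO baseline.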

human Retinoic Acid Receptor gamma (RARg), RARG (gene 5916), sequence (P13631 whole entry, looked up): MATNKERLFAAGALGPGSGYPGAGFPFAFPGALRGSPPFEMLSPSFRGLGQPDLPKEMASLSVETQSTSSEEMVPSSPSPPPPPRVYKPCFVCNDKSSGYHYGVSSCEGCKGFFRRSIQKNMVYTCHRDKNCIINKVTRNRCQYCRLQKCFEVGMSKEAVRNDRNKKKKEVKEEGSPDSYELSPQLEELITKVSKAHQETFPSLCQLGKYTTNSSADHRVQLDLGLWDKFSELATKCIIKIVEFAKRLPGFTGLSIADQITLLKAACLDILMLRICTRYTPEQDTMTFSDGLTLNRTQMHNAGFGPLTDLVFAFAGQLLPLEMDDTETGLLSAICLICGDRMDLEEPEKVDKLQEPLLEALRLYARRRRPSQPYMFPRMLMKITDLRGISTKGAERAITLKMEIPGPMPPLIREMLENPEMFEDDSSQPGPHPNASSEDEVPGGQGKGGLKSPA

SMILES | outcome
CCCCCCCCCCCCCC(=O)OCC | inactive
CC(C)Cc1ccc(C(C)C(=O)O)cc1 (stereo unspecified) | inactive
CCCCCCCCCC(=O)OCC | inactive
CCC(C)C1CCCCC1=O (stereo unspecified) | inactive
CCCCCCCC1CCCC1=O (stereo unspecified) | inactive

Molecular target: human RAR-related Orphan Receptor beta (RORb), RORB (gene 6096) (UniProt Q92753)
Assay: ATG_RORb_TRANS: Attagene TRANS-FACTORIAL HepG2 Assay for human RAR-related Orphan Receptor beta (RORb) (AID 2283010)
Summary of the method: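 HepG2 cells were transiently transfected with multiplexed GAL4-UAS reporter units expressing chimeric nuclear receptor–GAL4 proteins, then dosed for 24 h. Reporter mRNA was quantified by RT-PCR with fluorescent labelling and capillary electrophoresis; gain of signal was fitted relative to DMSO.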

human RAR-related Orphan Receptor beta (RORb), RORB (gene 6096), sequence (Q92753 whole entry, looked up): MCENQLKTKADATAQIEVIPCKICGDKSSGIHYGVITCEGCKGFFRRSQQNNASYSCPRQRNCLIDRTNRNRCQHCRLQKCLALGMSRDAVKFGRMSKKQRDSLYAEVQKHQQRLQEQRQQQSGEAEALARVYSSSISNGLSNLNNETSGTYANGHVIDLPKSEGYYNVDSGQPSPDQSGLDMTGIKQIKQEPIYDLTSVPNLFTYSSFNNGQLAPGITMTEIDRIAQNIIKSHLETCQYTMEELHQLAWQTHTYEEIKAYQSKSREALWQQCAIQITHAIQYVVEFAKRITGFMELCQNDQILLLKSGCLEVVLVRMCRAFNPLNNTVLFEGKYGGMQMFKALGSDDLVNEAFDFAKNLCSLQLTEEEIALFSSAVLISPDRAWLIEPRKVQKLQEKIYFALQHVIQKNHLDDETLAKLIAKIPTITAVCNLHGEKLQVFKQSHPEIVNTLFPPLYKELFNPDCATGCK

SMILES | outcome
CCC=C(C)C=O | inactive
CC(=O)CCc1ccc(O)cc1 | inactive
Cc1cccc(O)c1 | inactive
CC1=C(C=O)C(C)(C)CCC1 | inactive
CCCCOCC(C)OCC(C)O (stereo unspecified) | inactive
O=S1(=O)CC=CC1 | inactive
CCC(=O)OC(C)(C)C1CC=C(C)CC1 (stereo unspecified) | inactive
Cc1cc(N)n(-c2ccccc2)n1 | inactive
CCC(C)C1CCCCC1=O (stereo unspecified) | inactive
C/C=C(\C)C(=O)OC/C=C(\C)CCC=C(C)C | inactive
CCCCCCCC1CCCC1=O (stereo unspecified) | inactive
